Hits are enriched below; roughly 19% of the tested compounds scored in any of these assays.
HepG2 tox: counter-screen for TGF-b inhibitors: cytotoxicity in HepG2 cells. HepG2 CAGA-GFP viability, ATP luminescence, 18 h. Potency, µM (highest dose often 46.1 µM), without a hit: at the highest dose activity change, negative = cytotoxicity, usual class: cytotoxic. hit rate 0.76% among 410,000. AID 588856; note: potency is the fitted concentration of half-maximal effect
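HepG2 CAGA-GFP cells (1000/well, DMEM with 1% FBS) received compound, then TGF-beta at 500 pg/mL final, and were incubated 18 hours at 37 degrees C. Viability was read by CellTiter-Glo luminescence. Media-only wells were set as complete cell-killing and DMSO as no toxicity.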
TDP1 cell CPT: DT40-hTDP1 cell growth loss with CPT. chicken DT40 Tdp1-/-;hTDP1 cells + 20 nM CPT, ATP luminescence, 48 h. Potency, µM (titrated, usually from 46.2 µM), for inactives: top-dose activity change, negative = growth inhibition, most hits filed as inhibitors. hit rate 12% among 420,000; note: potency is the fitted concentration of half-maximal effect; % is set by controls: 0 for no effect and ±100 for the full control effect; nearly all actives have a fitted effect of over 55% in size
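Chicken DT40 Tdp1-/- cells stably complemented with human TDP1 were seeded at 400 cells/well in medium containing 20 nM camptothecin, exposed to pin-transferred compounds, and grown at 37 °C for at least 48 hr. Viability was read as ATP luminescence.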
DT40 TDP1 no CPT: qHTS for Inhibitors of human tyrosyl-DNA phosphodiesterase 1 (TDP1): qHTS in cells in absence of CPT | AID 686978, 2013 | DT40 Tdp1-/- hTDP1 cells, no CPT, ATP luminescence, 48 h | Potency, µM (titrated, usually from 46.2 µM), inactives show top-dose activity change, negative = growth inhibition, actives largely listed as inhibitors | hit rate 15% among 420,000; note: potency is the fitted concentration of half-maximal effect; % is set by controls: 0 for no effect and ±100 for the full control effect; nearly all actives have a fitted effect of over 55% in size
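Cells were dispensed at 400 per well, compounds added by pin tool, plates incubated ≥48 hr at 37 °C, then CellTiter-Glo added for 30 min at room temperature before luminescence reading. Line: DT40 Tdp1-/- complemented with hTDP1; camptothecin omitted.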
TDP1 inh: blocks human tyrosyl-DNA phosphodiesterase 1; recombinant TDP1, AlphaScreen DNA substrate cleavage; Q9NUW8; hit rate 0.28% among 350,000; Potency, µM (top dose mostly 130 µM), without a hit: top-dose activity change, negative = inhibition, most hits filed as inhibitors; note: potency is the fitted concentration of half-maximal effect; % is set by controls: 0 for no effect and ±100 for the full control effect; nearly all actives have a fitted effect of over 40% in size
Target sequence (Q9NUW8 whole entry, looked up): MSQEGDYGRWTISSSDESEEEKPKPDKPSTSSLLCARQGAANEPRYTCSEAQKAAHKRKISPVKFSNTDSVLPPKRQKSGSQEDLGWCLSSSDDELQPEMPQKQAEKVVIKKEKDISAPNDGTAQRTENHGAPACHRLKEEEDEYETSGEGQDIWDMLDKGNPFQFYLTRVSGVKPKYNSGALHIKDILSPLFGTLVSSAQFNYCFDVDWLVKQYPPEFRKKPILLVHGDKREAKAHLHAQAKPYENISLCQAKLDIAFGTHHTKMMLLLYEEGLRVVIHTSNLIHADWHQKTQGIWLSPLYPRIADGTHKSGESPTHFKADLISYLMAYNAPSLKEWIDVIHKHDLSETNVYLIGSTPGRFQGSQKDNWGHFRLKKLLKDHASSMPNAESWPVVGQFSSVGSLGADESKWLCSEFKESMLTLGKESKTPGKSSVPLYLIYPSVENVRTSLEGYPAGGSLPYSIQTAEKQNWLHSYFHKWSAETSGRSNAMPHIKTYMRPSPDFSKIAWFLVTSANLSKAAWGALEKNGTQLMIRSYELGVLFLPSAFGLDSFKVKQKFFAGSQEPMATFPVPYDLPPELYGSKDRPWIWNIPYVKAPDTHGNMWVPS
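E. coli-derived human Tdp1, 1 nM final. Cpd preinc 15 min RT; substrate 15 nM final, 5 min RT; AS bead mix 10 ug/ml final, 10 min RT. Signal loss = tyrosine-FITC cleavage. No-enzyme wells = max signal.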
TGFb SMAD3 inh: TGF-b pathway inhibition | HepG2 CAGA-GFP TGF-b/SMAD3 reporter, GFP fluorescence, 18 h; TGF-beta stimulated, 500 pg/mL final | Potency, µM (top dose mostly 46.1 µM), without a hit: top-dose activity, negative = inhibition, usual class: inhibitors | hit rate 1.2% among 410,000; note: potency is the fitted concentration of half-maximal effect; % is set by controls: 0 for no effect and ±100 for the full control effect; nearly all actives have a fitted effect of over 65% in size
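Smad-responsive CAGA-GFP expression was quantified in HEPG2 cells exposed to compounds and 500 pg/mL final TGF-beta for 18 h at 37 degrees C; unstimulated wells defined full inhibition.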
IL1B secr inh: blocks inflammasome-driven IL-1 beta release; THP-1 LPS/ATP IL-1B secretion, AlphaLISA, 16 h; active compounds read low; activity change, % at 57.5 µM; hit rate 4.7% among 360,000; AID 743279; in the data active = activity change below about -50%; inconclusive = mostly about -30% to -49%; note: % is set by controls: 0 for no effect and ±100 for the full control effect
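THP-1 cells pretreated 1 hr with compounds (up to 57.5 uM final), then stimulated with LPS (250 ng/mL final) plus ATP (1.25 mM final); secreted IL-1B measured by AlphaLISA after 16 hr, decreased signal indicating inhibition.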
* marks the source's active call; other numbers are inactive results; ? = inconclusive; . = no result given; [ ] = dose if it differs, or a comment. Unless noted, calls come from the whole dose curve; as a rule, active = well fitted curve in the direction sought with a large enough effect; inconclusive = small, poorly fitted or top-dose-only effect, or another doubt; inactive = no such curve, though single readings can be large; an effect the other way counts as inactive or inconclusive.

SMILES	HepG2 tox	TDP1 cell CPT	DT40 TDP1 no CPT	TDP1 inh	TGFb SMAD3 inh	IL1B secr inh
CCc1ccccc1NS(=O)(=O)c1cc(Br)cc2c1N(C(=O)C1CC1)CC2	-24.4%	16.4µM*	18.4µM*	0.0%	?	.
S=C(c1cn(CCOc2cccc3ccccc23)c2ccccc12)N1CCCC1	-30.3%	10.3µM*	13µM*	2.6%	-10.9%	-6.2
O=c1oc2ccccc2cc1-c1csc(Cc2nc(-c3ccc(Br)cc3)cs2)n1	-13.7%	?	16.4µM*	2.6%	19.1%	-1.3
CN(Cc1ccccc1)c1ccc(-c2nc(-c3ccncc3)no2)cc1[N+](=O)[O-]	-23.4%	20.6µM*	18.4µM*	0.0%	-19.0%	.
C#CCN(C[C@@H]1[C@@H](OC(=O)NCCCCCC)[C@@H](OC(=O)NCCCCCC)Cn2c(=O)n(CCCCCC)c(=O)n21)S(=O)(=O)c1ccc(C)cc1	15.7%	?	?	.	25.3%	3.4
CCN(CC)c1ccc(NC(=S)Nc2ccc(F)cc2)cc1	0.0%	?	23.1µM*	7.9%	-5.3%	?
O=C1CN(S(=O)(=O)c2ccc3c(c2)OCCO3)CCN1S(=O)(=O)c1c(F)cccc1F	.	.	.	-0.2%	.	.
Cc1ccc(-n2c(SCC(=O)NCc3ccccc3)nc3c([nH]c4ccccc43)c2=O)cc1	-21.8%	?	-28.6%	0.0%	-22.4%	.
N#Cc1ccc(NC(=O)Nc2cccc(C#N)c2)cc1	-48.0%	6.51µM*	6.51µM*	5.7%	?	-10.9
CC(=O)Nc1cc(-c2ccc(C(=O)N3CCOCC3)cc2)cn2c(-c3ccc(F)cc3)cnc12	-21.0%	?	8.2µM*	.	14.2%	-6.3
CC1CCC2C(=O)N3CCCC3C(=O)N2C1c1ccc(Br)cc1 (centres undefined)	.	.	.	0.5%[21 µM]	.	.
N#Cc1c(N2CCSCC2)nsc1-c1ccccc1Cl	-11.9%	?	-12.6%	.	0.0%	-24.6
CC(C)(C)c1cc(C(=O)NCc2ccccc2)ccn1	-28.6%	13µM*	?	8.7%	3.2%	14.0
Cc1cc2oc(=O)cc(CN(C)Cc3ccccc3F)c2cc1Cl	-1.7%	?	?	.	-0.4%	18.5
CC1(C(=O)NCc2cccs2)CCN1C(=O)Cc1cccc2ccccc12 (centres undefined)	-32.2%	29.1µM*	16.4µM*	.	-6.8%	-4.4
Cc1ccccc1-c1ccc(/C=C2/SC(N3CCOCC3)=NC2=O)o1	-43.5%	2.91µM*	7.31µM*	.	19.9%	-75.5*
COc1ccc(S(=O)(=O)N2CCc3ccccc32)cc1[N+](=O)[O-]	-2.3%	23.1µM*	?	.	-3.9%	-1.6
Cc1ccc(C(=O)Nc2cccc(C(F)(F)F)c2)cc1NC(=O)c1nccn1C	19.0%	2.4%	2.8%	0.0%	?	76.1
CCN(CC)CCNC(=O)c1cc2cc(Br)ccc2s1	3.1%	-26.6%	?	2.9%	11.5%	?
COc1ccccc1CN1CCN(C2CCN(C(=O)Nc3ccccc3)CC2)C(=O)C1=O	5.6%	-17.5%	2.9%	3.8%	24.4%	.
CC(=O)Nc1cc(-c2cccc(C(=O)N(C)C)c2)cn2c(-c3ccc(F)c(Cl)c3)cnc12	-18.5%	?	?	.	?	-29.5
COc1ccc(N2CCN(C(=O)c3cnc(SC)nc3C)CC2)cc1	2.7%	-0.3%	-13.0%	0.0%	1.6%	.
CCCCCOc1ccc(NC(=O)C(=O)NCC2CCCN2CC)cc1 (centres undefined)	3.3%	16.4µM*	?	1.2%	-4.1%	-7.2
CCn1c(SCC(=O)NCc2ccco2)nc2c1c(=O)n(C)c(=O)n2C	0.4%	-5.2%	-0.9%	0.0%	-8.8%	9.3
CC(C)CCC[C@@H](C)[C@H]1CC[C@H]2[C@@H]3CC[C@@H]4C[C@H](O)CC[C@]4(C)[C@H]3CC[C@]12C	.	-9.7%	-20.1%	.	.	.
SMILES	HepG2 tox	TDP1 cell CPT	DT40 TDP1 no CPT	TDP1 inh	TGFb SMAD3 inh	IL1B secr inh
CCN(CC)S(=O)(=O)c1ccc(C(=O)NCC(=O)NCCCc2ccccc2)cc1	-13.9%	-18.4%	?	5.7%[0.0935 µM]	-6.2%	15.6
CSc1ncc(C(=O)N2CCN(c3cccc(Cl)c3)CC2)c(C)n1	-35.4%	?	16.4µM*	3.7%	?	.
CN(C)CC(C)(O)c1ccc2c(c1)CN(Cc1cccn1-c1ncccn1)CCO2 (centres undefined)	.	4.3%[9.04 µM]	-14.4%	.	.	.
Cc1ccccc1NC(=O)C(=O)NCC1CCCN1S(=O)(=O)c1cccs1 (centres undefined)	-15.0%	-29.1%	?	-0.1%	-2.3%	4.0
CCOc1ccc(N(C(C)C(=O)N2CCCC2)S(C)(=O)=O)cc1 (centres undefined)	1.5%	?	14.6µM*	.	3.3%	3.9
Cc1ccc(C(NC(=O)Nc2ccccn2)C(Cl)(Cl)Cl)cc1F (centres undefined)	2.5%	?	20.6µM*	-0.4%	-2.2%	55.8
CC(=O)Nc1ccc(Oc2nc(-c3ccccn3)nc3ccccc23)cc1	-48.0%	?	?	2.7%	?	-94.0*
COc1ccccc1CNC(=O)CN(C)Cc1ccc(SC)cc1	-18.6%	16.4µM*	23.1µM*	4.5%	?	-17.1
CC1(C)CC(=O)C(C2C3=C(CC(C)(C)CC3=O)Oc3ccc4ccccc4c32)C(=O)C1 (centres undefined)	-5.9%	7.0%	?	5.1%	-3.7%	-71.6*
CCCCC/C=C\C\C=C/C=C/C=C/[C@@H](SC[C@H](N)C(=O)NCC(=O)O)[C@@H](O)CCCC(=O)O	.	-4.4%[0.628 µM]	1.7%[0.628 µM]	3.7%	.	.
COc1cccc(NC(=O)c2oc3ccccc3c2NC(C)=O)c1	-21.6%	1.7%	-17.8%	-1.0%	-0.8%	-15.6
Cc1ccccc1-c1noc(-c2ccc(NCC3CCCO3)c([N+](=O)[O-])c2)n1 (centres undefined)	1.0%	3.26µM*	2.06µM*	11.4%	-0.4%	.
O=C(c1ccc([N+](=O)[O-])s1)N1CCN(c2cccc(Cl)c2)CC1	-97.8%	20.6µM*	20.6µM*	5.6%	11.2µM*	-57.7*
CCN(CC)CCOc1c(C)cccc1Cl	-18.0%	-0.2%	10.1%	2.5%	-9.6%	13.5
COc1cc2c(cc1OC)C1CCC3=C([C@H](C)OC3=O)N1CC2 (some centres undefined)	.	15.5%[9.04 µM]	9.3%[9.04 µM]	6.9%	.	.
COc1cc(NS(=O)(=O)c2ccc(N/C=C\C(=O)c3ccc(C)cc3)cc2)nc(OC)n1	-7.6%	11.6µM*	20.6µM*	.	?	0.0
Cc1ccc(NC(=O)C2(C)CCN2C(=O)Cc2ccc(C(C)(C)C)cc2)cc1C (centres undefined)	-44.7%	20.6µM*	10.3µM*	.	?	5.3

Source: PubChem BioAssay (National Center for Advancing Translational Sciences (NCATS))
